These results are taken from PubChem BioAssay.

SMILES strings stand for the structures. The list shows a part of the results. The source made the active and inactive calls.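 Rule for the calls, unless noted: active = differentiation response of at least 50%, scaled between solvent and reference control, from cells with both markers; inactive = the rest.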

Test [1] in a line: reduced mouse 2C T cell binding to pMHC/ICAM-1 vesicles – MLPCN validation set, flow cytometry, LFA-1/ICAM-1 modulator project, pilot screen (AID 2523;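 active = response below a set limit, under 55% cells CD8-positive and vesicle-bound, and CD8 cells' 90th-percentile brightness under 279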;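 for vesicle binding response: mean PE anti-B7-1 fluorescence of CD8+ cells relative to row control; 100% = QL9-loaded vesicles with DMSO vehicle in the same plate row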). To be noted: 2C mouse CD8+ T cells, at 7 µM, stronger effect = lower value; double positive events: measured here: CD8+/vesicle+ event percentage.
Test [2] concerns the target Integrin beta-1 (Homo sapiens) + Integrin alpha-4 (Homo sapiens) (UniProt P13612+P05556). In words: alpha4beta1 integrin LIBS antibody binding reduction – U937 cells, HUTS-21 mAb, flow cytometry, validation set, VLA-4 allosteric modulator project, pilot screen (AID 2674;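 active = inhibition above 50%, about 3 SD of the validation set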;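 note: antibody binding induced by the VLA-4 ligand LDV present at three times its Kd; 0% = LDV ligand with antibody and no compound and 100% = antibody without LDV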). As to conditions: HUTS-21 LIBS mAb binding, at 6.7 µM, stronger effect = higher value, binding induced by LDV ligand.

Test [3] deals with Beta-adrenergic receptor kinase 1 (Homo sapiens) (UniProt P25098). Description: GRK2 binders displacing RNA aptamer, biochemical, validation, human GRK2, bead flow cytometry (AID 488806;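 active = aptamer binding inhibition above 30%, about 3 SD of noise from non-fluorescent compounds; inactive = inhibition at or below 30%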). As to conditions: bead-bound GRK2, FAM-aptamer displacement, at 10 µM, stronger effect = higher value.
Sequence of Beta-adrenergic receptor kinase 1 (Homo sapiens) (P25098 whole entry, looked up): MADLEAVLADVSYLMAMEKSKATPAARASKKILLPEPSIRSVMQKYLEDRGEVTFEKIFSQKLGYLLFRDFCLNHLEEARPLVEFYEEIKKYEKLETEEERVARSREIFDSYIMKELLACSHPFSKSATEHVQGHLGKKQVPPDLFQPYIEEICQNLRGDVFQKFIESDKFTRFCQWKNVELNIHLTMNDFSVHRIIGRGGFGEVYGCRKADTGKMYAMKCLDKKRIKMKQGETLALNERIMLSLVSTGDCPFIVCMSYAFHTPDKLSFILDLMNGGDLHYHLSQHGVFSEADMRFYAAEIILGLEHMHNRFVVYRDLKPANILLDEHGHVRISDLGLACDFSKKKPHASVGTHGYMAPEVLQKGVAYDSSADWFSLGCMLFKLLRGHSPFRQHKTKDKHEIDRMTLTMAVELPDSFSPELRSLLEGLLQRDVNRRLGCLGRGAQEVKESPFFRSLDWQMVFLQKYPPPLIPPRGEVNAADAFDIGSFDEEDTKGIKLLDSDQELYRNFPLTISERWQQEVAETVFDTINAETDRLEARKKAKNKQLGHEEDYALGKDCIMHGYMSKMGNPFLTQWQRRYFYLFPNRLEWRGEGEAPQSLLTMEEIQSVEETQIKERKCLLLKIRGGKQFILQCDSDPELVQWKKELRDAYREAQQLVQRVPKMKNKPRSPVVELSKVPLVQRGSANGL
For test [4], the target named is Beta-2 adrenergic receptor (Homo sapiens) (UniProt P07550). Description: agonist-induced loss of surface beta2AR – cell-based, FAP fluorogen, flow cytometry, validation set, pilot screen (AID 504459;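 active = percent response above 42, roughly 3 SD of non-fluorescent test compounds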;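 note: agonist-driven loss of surface beta2AR via internalization measured by FAP dye flow cytometry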). To be noted: Am2.2-beta2AR cells, at 10 µM, stronger effect = higher value.
Sequence of Beta-2 adrenergic receptor (Homo sapiens) (P07550 whole entry, looked up): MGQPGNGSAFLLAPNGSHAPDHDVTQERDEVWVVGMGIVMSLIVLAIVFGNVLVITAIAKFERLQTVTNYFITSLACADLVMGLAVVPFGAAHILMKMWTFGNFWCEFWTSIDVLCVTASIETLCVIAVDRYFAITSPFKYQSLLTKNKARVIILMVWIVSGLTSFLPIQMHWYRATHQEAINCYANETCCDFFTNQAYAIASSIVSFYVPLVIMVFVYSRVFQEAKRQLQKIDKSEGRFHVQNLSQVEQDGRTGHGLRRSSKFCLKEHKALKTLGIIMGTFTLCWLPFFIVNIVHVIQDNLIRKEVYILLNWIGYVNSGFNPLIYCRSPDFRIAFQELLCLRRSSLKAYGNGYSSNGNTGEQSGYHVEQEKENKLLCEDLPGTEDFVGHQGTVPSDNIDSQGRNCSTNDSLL
The nature of test [5]: cytosolic pH regulators acting via V-ATPase – S. cerevisiae, pHLuorin, HTS validation (AID 504600; in the data active = response above about 15%;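 note: plate controls were DMSO for no effect and reference compound for full effect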). To be noted: V-ATPase proton transport, at 10 µM, stronger effect = higher value.
Test [6] has as its system anti-desmoglein-3 scFv antibody binding to human DSG3. Description: blockers of pathogenic pemphigus antibody–desmoglein-3 binding – biochemical, validation compound set, bead-based, flow cytometry, pilot screen (AID 588368;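 active = binding below the plate cutoff, the plate median minus 3 SD, with a reading above zero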;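 note: signal is the median channel fluorescence of bead-bound GFP antibody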). As to conditions: Protein G beads, DSG3-Fc, scFv-GFP binding, at 10 µM, stronger effect = lower value.
Test [7] in a line: Nile Red efflux blockade in pump-expressing yeast – validation compound set, multiplex, phenotypic, pilot screen (AID 588506;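 active = efflux inhibition above 0.42, the validation set average plus 4 SD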;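 note: Nile Red retained in cells so higher fluorescence means more efflux inhibition; 0 = negative control wells and 1 = enniatin B 25 µM full block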). As to conditions: S. cerevisiae pump-expressing triplex, Nile Red efflux flow cytometry; at 10 µM; stronger effect = higher value; the pumps come from Candida albicans.
Test [8] deals with ATP-binding cassette sub-family B member 6 (Homo sapiens) (UniProt Q9NP58). In words: blockers of ABCB6-driven porphyrin uptake – K562-ABCB6 cells, flow cytometry, validation set, pilot screen (AID 588550;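 active = inhibition above the screen-wide mean plus 3 SD, about 51%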;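 note: 0% = DMSO wells and 100% = benzethonium chloride 70 µM positive control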). To be noted: K562-ABCB6 porphyrin accumulation, 1 h, at 10 µM, stronger effect = higher value.
Sequence of ATP-binding cassette sub-family B member 6 (Homo sapiens) (Q9NP58 whole entry, looked up): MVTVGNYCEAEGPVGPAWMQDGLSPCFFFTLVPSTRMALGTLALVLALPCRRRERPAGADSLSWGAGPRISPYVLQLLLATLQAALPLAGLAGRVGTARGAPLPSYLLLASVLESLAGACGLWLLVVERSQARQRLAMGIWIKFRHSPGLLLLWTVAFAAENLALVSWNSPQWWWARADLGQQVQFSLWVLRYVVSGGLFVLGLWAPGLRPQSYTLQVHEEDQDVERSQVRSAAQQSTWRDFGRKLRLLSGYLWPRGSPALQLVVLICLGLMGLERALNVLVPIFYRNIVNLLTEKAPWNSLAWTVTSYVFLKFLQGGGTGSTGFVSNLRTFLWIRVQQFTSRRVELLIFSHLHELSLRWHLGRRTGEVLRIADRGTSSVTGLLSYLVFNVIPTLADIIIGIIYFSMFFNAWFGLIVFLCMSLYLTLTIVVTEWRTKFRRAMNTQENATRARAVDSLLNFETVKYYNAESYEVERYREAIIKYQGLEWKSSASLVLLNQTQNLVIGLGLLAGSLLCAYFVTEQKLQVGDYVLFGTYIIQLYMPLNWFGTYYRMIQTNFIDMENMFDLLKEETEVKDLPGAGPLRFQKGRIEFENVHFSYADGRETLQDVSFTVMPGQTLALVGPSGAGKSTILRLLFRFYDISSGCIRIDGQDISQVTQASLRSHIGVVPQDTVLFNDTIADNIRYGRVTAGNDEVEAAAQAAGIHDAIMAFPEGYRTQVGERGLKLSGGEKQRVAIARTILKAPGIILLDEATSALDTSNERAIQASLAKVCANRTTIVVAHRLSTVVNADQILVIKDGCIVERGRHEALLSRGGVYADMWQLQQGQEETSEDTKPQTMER
Test [9] can be described thus: AML differentiation inducers, ER-HoxA9 marrow cells – cell-based, GFP/MAC1 double positive, flow cytometry, validation set, primary screen (AID 588685).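 Note: compound exposure lasts four days before antibody staining and flow analysis; 0% = DMSO wells and 100% = 5 µM fulvestrant positive control.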 To be noted: stronger effect = higher value, normalized: vehicle 0, fulvestrant 100.
A short description of test [10]: calorie-restriction mimetic ROS inhibitors, yeast – validation compound set, pilot screen (AID 2706;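 active = superoxide response below 65% of plate, a cut near 3 SD across the whole screen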;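 note: yeast exposed to compound for one week at 30 degrees C before staining; 100% = mean of all compound wells on the same plate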). As to conditions: S. cerevisiae aging, superoxide DHE fluorescence; at 10 µM, stronger effect = lower value.
Test [11] addresses AP-2 complex subunit beta (Homo sapiens) (UniProt P63010). In words: beta-arrestin/AP2 interaction blockers – biochemical, validation set, GST-AP2 beads, flow cytometry, pilot screen (AID 504541;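 active = inhibition above 54%, about 3 SD of non-fluorescent compounds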;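 note: AP2 carries R879A mutation and is captured from E. coli lysate; bead-bound FITC arrestin peptide fluorescence measuring arrestin peptide binding to AP2; 0% = DMSO wells and 100% = excess unlabeled arrestin peptide control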). To be noted: FITC arrestin peptide, at 10 µM, stronger effect = higher value, AP2 beta2 appendage fragment, R879A mutant.
Test [12] in a line: yeast TOR reporter LAP4-GFP level changes – cell-based, second cherry pick, flow cytometry, confirmation (AID 2621;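 active = GFP signal as percent of the solvent control above about 150%, meaning raised reporter expression, limit read from the data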;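 note: ratio of well median GFP fluorescence to plate DMSO mean so 100% = DMSO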). To be noted: S. cerevisiae LAP4-GFP strain, 3 h, at 10 µM, stronger effect = higher value.
A short description of test [13]: TOR pathway reporter MEP2-GFP, hit retest – S. cerevisiae, flow cytometry GFP, second cherry picks, confirmation (AID 2622;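 active = GFP signal above 150% of the solvent control wells, that is a rise of more than half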;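 note: median channel GFP fluorescence of all gated yeast cells per well; ratio of median GFP to plate DMSO average so 100% = DMSO level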). As to conditions: S. cerevisiae MEP2-GFP strain, 3 h, at 10 µM, stronger effect = higher value.
Test [14] can be described thus: retest of hits on RPL19A-GFP strain – cell-based, S. cerevisiae, flow cytometry, second cherry pick, confirmation (AID 2623;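 active = under 65% GFP response relative to DMSO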;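 note: median GFP channel fluorescence per well over the all cells gate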). As to conditions: 3 h, at 10 µM, stronger effect = lower value, 100% means same as DMSO wells.
Test [15] is described as follows: yeast TOR pathway CIT2-GFP reporter modulation – flow cytometry, second cherry pick, single plex, confirmation (AID 2624;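 active = GFP response vs DMSO above about 150%, limit read from the data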;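 note: median green fluorescence per well over all gated yeast cells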). As to conditions: S. cerevisiae CIT2-GFP strain, 3 h, at 10 µM, stronger effect = higher value, DMSO control wells read 100%.
Test [16] can be described thus: yeast AGP1-GFP fluorescence change, single-dose confirmation – cell-based, flow cytometry, S. cerevisiae, cherry pick set 2 (AID 2643;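 active = over 150 percent of DMSO response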;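 note: median GFP channel fluorescence over all cells without mother daughter split; sample median GFP divided by mean DMSO control so 100% equals DMSO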). As to conditions: S. cerevisiae AGP1-GFP strain, 3 h, at 10 µM, stronger effect = higher value.
Test [17] is described as follows: green-channel fluorescence artefact in S. cerevisiae – s288c strain, artefact control for yeast TOR pathway GFP screen, dose response (AID 2757;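 active = fluorescence span over the dose series, or activity score, above about 33, limit read from the data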;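 note: thousands of bead-calibrated equivalent soluble fluorophore molecules from median cell fluorescence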). To be noted: 520 nm autofluorescence, flow cytometry, 3 h, at 33 µM, stronger effect = higher value, zero means same as solvent-only cells.

Sequence of Integrin beta-1 (Homo sapiens) + Integrin alpha-4 (Homo sapiens) (P05556 whole entry, looked up): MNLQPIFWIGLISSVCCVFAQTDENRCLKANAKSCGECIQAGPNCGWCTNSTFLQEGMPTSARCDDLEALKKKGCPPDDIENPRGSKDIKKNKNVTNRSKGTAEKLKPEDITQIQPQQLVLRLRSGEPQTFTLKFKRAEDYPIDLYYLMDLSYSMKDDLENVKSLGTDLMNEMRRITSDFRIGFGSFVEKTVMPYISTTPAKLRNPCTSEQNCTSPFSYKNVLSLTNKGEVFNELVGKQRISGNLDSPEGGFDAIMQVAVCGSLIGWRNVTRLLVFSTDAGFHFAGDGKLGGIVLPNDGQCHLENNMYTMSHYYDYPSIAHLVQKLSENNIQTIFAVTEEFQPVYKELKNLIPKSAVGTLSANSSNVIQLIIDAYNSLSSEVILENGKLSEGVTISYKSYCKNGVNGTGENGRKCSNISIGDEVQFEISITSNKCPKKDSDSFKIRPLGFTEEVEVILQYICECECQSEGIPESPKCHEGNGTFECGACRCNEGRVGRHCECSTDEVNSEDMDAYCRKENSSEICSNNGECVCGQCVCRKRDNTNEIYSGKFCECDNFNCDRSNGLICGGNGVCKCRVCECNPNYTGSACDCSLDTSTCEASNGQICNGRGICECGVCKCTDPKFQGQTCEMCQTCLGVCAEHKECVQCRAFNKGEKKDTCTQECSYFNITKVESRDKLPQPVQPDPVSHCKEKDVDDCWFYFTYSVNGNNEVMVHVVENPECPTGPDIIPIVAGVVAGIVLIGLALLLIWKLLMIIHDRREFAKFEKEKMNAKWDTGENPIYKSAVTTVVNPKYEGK
Sequence of Integrin beta-1 (Homo sapiens) + Integrin alpha-4 (Homo sapiens) (P13612 whole entry, looked up): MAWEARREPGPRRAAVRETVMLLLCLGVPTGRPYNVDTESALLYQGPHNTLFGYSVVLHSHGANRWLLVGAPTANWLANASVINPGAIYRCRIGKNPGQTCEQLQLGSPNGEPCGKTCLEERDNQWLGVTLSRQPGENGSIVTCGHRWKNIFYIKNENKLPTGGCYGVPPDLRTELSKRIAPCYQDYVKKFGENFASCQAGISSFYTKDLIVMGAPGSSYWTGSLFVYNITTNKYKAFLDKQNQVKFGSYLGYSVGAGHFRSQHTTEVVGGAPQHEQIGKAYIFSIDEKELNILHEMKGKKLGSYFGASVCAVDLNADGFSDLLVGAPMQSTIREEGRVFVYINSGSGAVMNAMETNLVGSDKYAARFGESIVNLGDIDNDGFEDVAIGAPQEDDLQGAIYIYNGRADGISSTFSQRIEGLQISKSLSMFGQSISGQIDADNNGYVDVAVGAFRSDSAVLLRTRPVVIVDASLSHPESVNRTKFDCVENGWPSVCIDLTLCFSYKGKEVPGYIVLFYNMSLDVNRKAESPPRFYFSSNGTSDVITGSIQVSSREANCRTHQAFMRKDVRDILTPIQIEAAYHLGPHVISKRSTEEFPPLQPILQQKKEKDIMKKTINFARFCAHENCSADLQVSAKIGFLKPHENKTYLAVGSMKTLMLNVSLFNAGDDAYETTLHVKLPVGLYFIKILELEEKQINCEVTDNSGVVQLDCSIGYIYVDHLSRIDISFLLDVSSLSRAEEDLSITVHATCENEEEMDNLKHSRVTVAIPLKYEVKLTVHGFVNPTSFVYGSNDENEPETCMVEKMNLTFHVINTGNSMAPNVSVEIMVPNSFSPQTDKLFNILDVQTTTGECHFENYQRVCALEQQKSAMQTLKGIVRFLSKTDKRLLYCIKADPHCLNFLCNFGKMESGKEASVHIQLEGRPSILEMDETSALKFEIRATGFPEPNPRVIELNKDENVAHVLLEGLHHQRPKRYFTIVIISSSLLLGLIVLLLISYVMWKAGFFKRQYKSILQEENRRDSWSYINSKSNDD
Sequence of AP-2 complex subunit beta (Homo sapiens) (P63010 whole entry, looked up, the tested form may be a part, one chain of several): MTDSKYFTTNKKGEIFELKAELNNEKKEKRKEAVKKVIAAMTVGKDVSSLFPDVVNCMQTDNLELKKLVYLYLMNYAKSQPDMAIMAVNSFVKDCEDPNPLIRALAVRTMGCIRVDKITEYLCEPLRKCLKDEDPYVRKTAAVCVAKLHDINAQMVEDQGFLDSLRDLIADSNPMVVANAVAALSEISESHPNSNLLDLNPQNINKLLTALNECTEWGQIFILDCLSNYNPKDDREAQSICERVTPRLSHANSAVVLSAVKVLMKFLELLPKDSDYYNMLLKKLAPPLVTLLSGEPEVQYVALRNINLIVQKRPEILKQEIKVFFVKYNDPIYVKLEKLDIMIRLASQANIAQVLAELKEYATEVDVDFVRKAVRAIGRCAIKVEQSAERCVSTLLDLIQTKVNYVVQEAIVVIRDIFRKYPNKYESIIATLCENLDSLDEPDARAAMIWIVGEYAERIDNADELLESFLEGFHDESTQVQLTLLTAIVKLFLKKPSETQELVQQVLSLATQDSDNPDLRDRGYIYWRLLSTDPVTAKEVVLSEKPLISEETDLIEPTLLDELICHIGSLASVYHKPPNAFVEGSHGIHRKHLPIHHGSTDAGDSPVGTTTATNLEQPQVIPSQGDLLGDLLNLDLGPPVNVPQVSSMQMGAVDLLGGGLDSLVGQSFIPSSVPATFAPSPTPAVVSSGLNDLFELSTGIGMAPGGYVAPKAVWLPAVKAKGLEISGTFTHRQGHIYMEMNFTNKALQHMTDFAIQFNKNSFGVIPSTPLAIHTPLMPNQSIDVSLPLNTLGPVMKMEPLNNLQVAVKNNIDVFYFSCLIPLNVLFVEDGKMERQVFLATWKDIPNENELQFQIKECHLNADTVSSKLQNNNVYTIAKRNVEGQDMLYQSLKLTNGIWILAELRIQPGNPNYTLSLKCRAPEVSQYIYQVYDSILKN

`CCn1c(=N)c(C(=O)NC)cc2c(=O)n3cccc(C)c3nc21` yielded a double positive events in test [1] of 55.2%. Moreover, the vesicle binding response in test [1] was 26.6% (inactive). In addition, the inhibition was -8.75% (inactive) in test [2] and 5% (inactive) in [8]. In test [3], the aptamer binding inhibition is 2% (inactive). Also, the response in test [4] is -15.1% (inactive); in test [5], -34.5% (inactive). Besides, the binding (% of control) in test [6] was 108% (inactive). Besides, the efflux inhibition (fraction of control) in [7] was 1.08 (active). The differentiation response in [9] is 24.7% (inactive).
For `CC(C)NC[C@@H](O)c1ccc(O)c(O)c1`, the double positive events in test [1] came out at 58%. Further, the vesicle binding response in [1] is 125% (inactive). The inhibition in [2] is -27.9% (inactive); in test [11] it was 0.64% (inactive); in test [8], 2% (inactive). Further, the superoxide response (% of plate) in [10] is 97.4% (inactive). The response in [5] was 11.9% (inactive). For the same molecule, the binding (% of control) in [6] is 97.3% (inactive). For the same molecule, in [7], the efflux inhibition (fraction of control) is 0 (inactive). The differentiation response in test [9] was -7.5% (inactive).
In turn, `C(=C\c1ccccc1)/CN1CCN(C(c2ccccc2)c2ccccc2)CC1` returned a double positive events in test [1] of 66.7%. Moreover, the inhibition in test [2] was -1.3% (inactive); in [11], 0.96% (inactive); in test [8] it was 16% (inactive). Besides, the superoxide response (% of plate) in [10] is 86.5% (inactive). Also, in [3], the aptamer binding inhibition is 0% (inactive). Also, the results for the response in [4] and in [5] were 11.4% (inactive) and 0.39% (inactive), respectively. Also, the binding (% of control) in test [6] was 120% (inactive). The efflux inhibition (fraction of control) in test [7] is -0.24 (inactive). Moreover, in [9], the differentiation response is 1.64% (inactive).
Turning to `Oc1ccc(Cl)cc1Cc1cc(Cl)ccc1O`, the double positive events in test [1] stood at 63.4%. For the same molecule, in test [1], the vesicle binding response was 194% (inactive). In addition, in test [10], the superoxide response (% of plate) is 110% (inactive). Further, in [3], the aptamer binding inhibition is 3% (inactive). For the same molecule, the response was 17.5% (inactive) in test [4] and 0.73% (inactive) in [5]. For the same molecule, the inhibition in test [11] was 24.9% (inactive); in test [8] it was 11% (inactive). The binding (% of control) in test [6] was 108% (inactive). Moreover, the efflux inhibition (fraction of control) in test [7] is -0.04 (inactive). In test [9], the differentiation response is 4.2% (inactive).
Consider `CCC(=C/c1sc2ccc3ccccc3c2[n+]1C)/C=C1\Sc2ccc3ccccc3c2N1C`, for which the GFP response vs DMSO in test [12] was 2930% (active); in test [13], 285% (active); in test [14] it was 451% (inactive); in test [15] it was 303% (active). Besides, the percent response vs DMSO in test [16] is 98.8% (inactive).
On to `COc1ccc(S(=O)(=O)N2CCN(C(=O)COc3ccc4c(C)cc(=O)oc4c3)CC2)cc1`, for which the double positive events in [1] was determined as 90%. The inhibition in [2] is 3.67% (inactive); in [11], -2.78% (inactive); in [8], -3% (inactive). Also, in test [10], the superoxide response (% of plate) was 96.9% (inactive). Moreover, the aptamer binding inhibition in [3] is -1% (inactive). Besides, the response in [4] was 11.5% (inactive); in [5] it was 0.22% (inactive). In test [6], the binding (% of control) was 103% (inactive). Also, the efflux inhibition (fraction of control) in [7] was 0.3 (inactive). The differentiation response in test [9] is 4% (inactive).
Regarding `COc1ccc2nc(N3CCN(C(=O)c4ccc([N+](=O)[O-])o4)CC3)sc2c1`, the GFP response vs DMSO in test [12] is 252% (active); in test [13], 255% (active); in test [14] it was 87% (inactive); in test [15] it was 243% (active). The percent response vs DMSO in [16] is 87.3% (inactive).
`O=C(Nc1nnc(-c2ccc(Cl)cc2)o1)c1ccccc1Br`: the GFP response vs DMSO was 174% (active) in [12], 120% (inactive) in test [13], 99.6% (inactive) in test [14] and 133% (inactive) in [15]. Besides, the percent response vs DMSO in test [16] was 95.3% (inactive). The fluorescence change (kMESF span) in test [17] is 0.5 (inactive).
On to `CN1CCc2cccc3c2[C@H]1Cc1ccc(O)c(O)c1-3`, for which the double positive events in [1] worked out at 61%. Also, the vesicle binding response in test [1] was 187% (inactive). The inhibition is -17.1% (inactive) in test [2], 3.9% (inactive) in test [11] and -1% (inactive) in test [8]. Further, in test [3], the aptamer binding inhibition was 4% (inactive). Also, the results for the response in test [4] and in test [5] were 6.81% (inactive) and 2.95% (inactive), respectively. In addition, in test [6], the binding (% of control) is 94.3% (inactive). Moreover, the efflux inhibition (fraction of control) in test [7] is 0.08 (inactive). Moreover, in test [9], the differentiation response was 20.8% (inactive).
As to `Cc1ccc(S/C(=N\S(=O)(=O)c2ccc(Cl)cc2)c2ccccc2)cc1`, the GFP response vs DMSO in test [12] is 101% (inactive); in test [13], 105% (inactive); in [14], 98% (inactive); in test [15] it was 107% (inactive). The percent response vs DMSO in test [16] is 99.1% (inactive).
With `Cc1ccc2nc(N(CCN(C)C)C(=O)C3=COCCO3)sc2c1`, the GFP response vs DMSO was 102% (inactive) in test [12], 105% (inactive) in test [13], 98.9% (inactive) in test [14] and 103% (inactive) in [15]. The percent response vs DMSO in [16] was 104% (inactive).
